We go through 72 molecules from PubChem BioAssay AID977606 (Broad Institute, 2014).

In all, about 1,500 compounds went through this assay and about 430 (29%) were called active. How the calls were made is not given here. These entries were drawn from the full list. Entries with a potency or affinity are not part of this list.

The test is described as follows: insulin secretion activators without glucose, dose response, counter-screen for glucose-dependent insulin secretion activators, cell-based, INS-1E, Gaussia luciferase, luminescence, cherry-pick (AID 977606).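 Further: 0% = median of neutral control wells.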 As to conditions: INS-1E Gaussia luciferase insulin secretion, no glucose, 100% = twice neutral-control luminescence; series mostly up to 35 µM; activation: at the top concentration. Background: Counterscreens check selectivity or assay interference.
`O=C(Nc1ccc(C(=O)N2CCCC2)cc1)c1cccc(C(F)(F)F)c1`: the “activation” value is 6.96% (inactive).

For the molecule `CCOc1ccc(CCNC(=O)COc2cc(=O)n(C)c3ccccc23)cc1OCC`, the “activation” value was 16.5% (inactive).

`O=S1(=O)c2ccccc2OC(COCc2ccccc2)CN1C1CC1` (configuration not stated): the “activation” value was 2.22% (inactive).

For `CC(C)Oc1cccc(C(=O)C2CCCN(C(=O)CCc3cnn(C)c3)C2)c1` (configuration not stated), the “activation” value was -11.9% (inactive).

Consider `COc1ccc(-c2nnc3sc(-c4cccs4)nn23)cc1OC`, for which the “activation” value is -0.837% (inactive).

Consider `c1csc(-c2nc(NCC3CCCO3)c3ccccc3n2)c1` (configuration not stated), for which the “activation” value was 9.46% (inactive).

Regarding `Cc1cc(NC(=O)COC(=O)c2oc3c(Cl)cccc3c2C)no1`, the “activation” value was -1.82% (inactive).

For `COc1cc(/C=N/Nc2cc(C)nc(NS(=O)(=O)c3ccc(C)cc3)n2)ccc1O`, the “activation” value is -9.01% (inactive).

In the case of `CCOc1nc(NC(=O)NS(=O)(=O)Oc2ccccc2Cl)nc(-c2ccccc2)n1`, the “activation” value was -8.66% (inactive).

For `CCOc1ccccc1CNS(=O)(=O)c1cnc[nH]1`, the “activation” value is 0.89% (inactive).

With `Nc1nc(SCc2nc3scc(-c4ccccc4)c3c(=O)[nH]2)n[nH]1`, the “activation” value was -17.5% (inactive).

On to `CCCC(=O)Nc1ccc(N2CCN(S(C)(=O)=O)CC2)cc1`, for which the “activation” value is 14.1% (inactive).

In the case of `O=C(O)CCCNC(=O)c1nn(Cc2ccccc2)c(=O)c2ccccc12`, the “activation” value is 1.47% (inactive).

Take `C/C=C/c1ccc(OCCN2C(=O)NC(C)(C)C2=O)c(OC)c1`: the “activation” value is -4.08% (inactive).

Take `COc1ccc(C2=Nn3c(nnc3-c3ccccc3F)SC2)cc1OCC1CC1`: the “activation” value is -24.7% (inactive).

Turning to `CS(=O)(=O)N1CCN(c2ccccc2NC(=O)c2ccco2)CC1`, the “activation” value was 21.4% (inactive).

Consider `O=C(Nc1nccs1)c1cc(N2CCOCC2)nc2ccccc12`, for which the “activation” value is -9.4% (inactive).

For `O=C(Nc1cccnc1Cl)C1=NN(c2ccccc2)C(=O)CC1`, the “activation” value is -2.54% (inactive).

Consider `CCc1onc(C)c1C(=O)Nc1ccc(N2CCOCC2)cc1`, for which the “activation” value was 21.2% (inactive).

On to `C[C@@H]1CN([C@H](C)CO)C(=O)c2cc(C3=CCCCC3)cnc2O[C@H]1CN(C)C(=O)CN1CCOCC1`, for which the “activation” value is 33.7% (inactive).

In the case of `CCNc1nc(NCC)nc(N(C)/N=C/c2ccco2)n1`, the “activation” value was 7.09% (inactive).

As to `COc1cc(NC(=O)c2c(-c3ccccc3Cl)noc2C)c2ncccc2c1`, the “activation” value was -11.6% (inactive).

On to `CCc1ccc(N(C2C=CS(=O)(=O)C2)S(=O)(=O)c2ccccc2)cc1` (configuration not stated), for which the “activation” value was 7.78% (inactive).

Consider `COc1ccc(CC(=O)c2ccc(OC)c(OC)c2)cc1`, for which the “activation” value is -6.86% (inactive).

Regarding `COc1ccc(CCNC(=O)Cc2ccc3c(c2)OCO3)cc1OC`, the “activation” value was -14.8% (inactive).

Take `COc1ccc(C(=O)NCC(=O)OCC(=O)NC2CCCCCC2)cc1OC`: the “activation” value is -8.94% (inactive).

Take `COC(=O)C1C(=O)NC(SC)=C(C#N)C1c1ccccc1` (configuration not stated): the “activation” value is -94.9% (inactive).

In the case of `COc1cccc(CNC(=O)N[C@@H](CC(C)C)C(=O)O)c1`, the “activation” value was 4.45% (inactive).

As for `COc1ccc(C2N(c3ccccc3)C(=O)C2(F)F)cc1OC` (configuration not stated), the “activation” value was 1.38% (inactive).

Regarding `COC(=O)C1=C(C)NC(=S)NC1c1cccc(OC)c1` (configuration not stated), the “activation” value was 4.93% (inactive).

As for `Cc1cccc(C2N=C(N)Nc3nc4ccccc4n32)c1` (configuration not stated), the “activation” value was 16.5% (inactive).

On to `CCOc1ccc(C(=O)NCC(=O)Nc2cc(C)ccn2)cc1OCC`, for which the “activation” value is -0.143% (inactive).

Regarding `CCCN(Cc1nnc(-c2ccccc2Cl)o1)C(=O)c1cc2ccccc2o1`, the “activation” value was -3.92% (inactive).

For `c1ccc2nc3c(nc2c1)c1ccccc1n3CCN1CCOCC1`, the “activation” value is 5.65% (inactive).

For `COc1ccc(CCN(C)C(=O)C(CCSC)NC(=O)c2ccco2)cc1OC` (configuration not stated), the “activation” value was 2.04% (inactive).

On to `CC(=O)Nc1ccc(S(=O)(=O)Nc2ccc3c(c2)n(C)c(=O)n3C)c(C)c1`, for which the “activation” value was 3.77% (inactive).

Regarding `COc1nc(N2CCOCC2)nc(-n2cccc2)n1`, the “activation” value was -0.551% (inactive).

For `COc1ccc(S(=O)(=O)N(C)c2ccc(C(=O)NCC3CCCO3)cc2)cc1OC` (configuration not stated), the “activation” value was 6.43% (inactive).

For the molecule `Cc1ccnc(NC(=O)CNC(=O)c2ccco2)c1`, the “activation” value was -10.1% (inactive).

Consider `CCC(=O)Nc1cc2nn(-c3ccc(OC)cc3)nc2cc1C`, for which the “activation” value is -3.71% (inactive).

In the case of `CCOc1cc(NC(=O)c2ccco2)c(OCC)cc1NC(=O)c1cc(OC)c(OC)c(OC)c1`, the “activation” value was -13.1% (inactive).

On to `COc1ccc(-c2c(NC(=O)c3ccco3)oc3ccc(Cl)cc3c2=O)cc1`, for which the “activation” value was -3.48% (inactive).

Consider `Cc1ccc(C2(C)NC(=O)N(CC(=O)Nc3ccc(-c4nc5ccc(C)cc5s4)cc3)C2=O)cc1` (configuration not stated), for which the “activation” value is -15.2% (inactive).

With `COc1ccc(-c2nc(CCNC(=O)c3ccco3)cs2)cc1OC`, the “activation” value is -0.006% (inactive).

With `COc1ccc(S(=O)(=O)N2CCCCC2)cc1NC(=O)C1CC1C` (configuration not stated), the “activation” value is 26.7% (inactive).

With `CC(Oc1ccc2c3c(c(=O)oc2c1)CCCC3)C(=O)NCc1cccnc1` (configuration not stated), the “activation” value is -13% (inactive).

As to `Cc1ccc(Nc2ncnc3sccc23)c(C)c1`, the “activation” value is -5.06% (inactive).

As to `O=C(CN1C(=O)NC(Cc2c[nH]c3ccccc23)C1=O)NCCc1ccccc1` (configuration not stated), the “activation” value was 0.275% (inactive).

On to `O=C(Nc1nnc(CCS(=O)(=O)c2ccc3ccccc3c2)s1)c1cccs1`, for which the “activation” value was 1.61% (inactive).

As for `O=C(Nc1ccc(NC(=O)c2cccs2)cc1)c1ccc(Br)o1`, the “activation” value is -6.3% (inactive).

On to `CS(=O)(=O)N1CCCCC1c1cc(C(=O)Nc2cccc(C#N)c2)no1` (configuration not stated), for which the “activation” value is 3.77% (inactive).

`CN(c1ccc(F)cc1)S(=O)(=O)c1ccc(Cl)c(C(=O)NCC2CCCO2)c1` (configuration not stated): the “activation” value was -1.9% (inactive).

Consider `COc1cc(Cl)c(C)cc1NC(=O)c1ccccc1NC(=O)CN1CCN(C(C)=O)CC1`, for which the “activation” value is -5.13% (inactive).

Regarding `Cc1cc(C)nc(NC(=O)c2ccc(Cl)cc2Cl)n1`, the “activation” value was -13.6% (inactive).

Regarding `O=C(CNC(=O)c1ccco1)N/N=C/c1ccc(C(=O)O)cc1`, the “activation” value is 13.5% (inactive).

For `COc1cccc2cc(-c3cc(=O)oc4cc(C)c(O)cc34)oc12`, the “activation” value is -14.2% (inactive).

For `COCCN(CCOC)Cc1cc(=O)oc2cc(C)c(C)cc12`, the “activation” value was 19.4% (inactive).

`Cc1c(OCC(=O)NCc2ccccn2)ccc2c3c(c(=O)oc12)CCCC3`: the “activation” value was -14.3% [at 11 µM] (inactive).

On to `Cc1sc2ncn(CC(=O)NCc3ccccc3)c(=O)c2c1C`, for which the “activation” value is 3.79% (inactive).

As for `O=C1NC(=O)C2(CCCCC2C2CCCCC2)N1` (configuration not stated), the “activation” value is -0.57% (inactive).

As to `COc1ccccc1CNC(=O)CCS(=O)(=O)Cc1ccc(C)cc1`, the “activation” value is 7.48% (inactive).

With `Cc1cc(C)c(CSc2nnnn2-c2ccc(C(=O)O)cc2)c(C)c1`, the “activation” value was -5.78% (inactive).

For the molecule `CC(C)c1cc(C(C)C)n2nc(N)nc2n1`, the “activation” value is -3.96% (inactive).

For the molecule `CN1CCSc2ccc(C(=O)Nc3cccc(F)c3)cc21`, the “activation” value was -8.84% (inactive).

For the molecule `CC(=O)c1ccc(OCC(=O)N(C2CCCCC2)C2CCS(=O)(=O)C2)cc1` (configuration not stated), the “activation” value is 4.75% (inactive).

Regarding `Cc1ccc(C(=O)N2CCN3C(=O)c4ccccc4C23c2ccccc2)cc1` (configuration not stated), the “activation” value was 1.92% (inactive).

As to `COc1cc2cnc(-c3cccnc3)cc2cc1OC`, the “activation” value was -6.43% (inactive).

With `Cc1ccc(S(=O)(=O)NCc2csc(-c3cccs3)n2)cc1`, the “activation” value is 13.5% (inactive).

For the molecule `COc1cc2[nH]c(-c3ccc(C)cc3)cc(=O)c2cc1OC`, the “activation” value was -15.4% (inactive).

For the molecule `O=C(Cn1[nH]c(=O)c2ccccc2c1=O)OCC(=O)c1ccc(F)cc1`, the “activation” value was -5.33% (inactive).

For `CCN(Cc1ccccc1)S(=O)(=O)c1ccccc1Br`, the “activation” value is -6.72% (inactive).

Turning to `C=CCN(CC=C)S(=O)(=O)c1ccc(C(=O)Nc2sc3c(c2C(N)=O)CCCCC3)cc1`, the “activation” value is 23.2% (inactive).
